According to PubChem BioAssay (NCI):
The panel holds about 83,000 compounds, 20% with a hit somewhere; the sample as a whole holds those more often.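 Compound tested at a single concentration for 48 hours in 96-well plates; a percent growth value below 10 was scored as active.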 Calls of active or inactive are those of the source.

Legend:
Assay in all cases: NCI-60 one-dose screen, 48 h (100 = growth as untreated, 0 = no growth, -100 = all killed)
HT29 colon = conditions: 10 µM unless noted
SNB-75 CNS = conditions: 10 µM unless noted
U251 CNS = conditions: 10 µM unless noted
PC-3 prostate = conditions: 10 µM unless noted
SK-MEL-5 melanoma = conditions: 10 µM unless noted
UACC-62 melanoma = conditions: 10 µM unless noted
LOX IMVI melanoma = conditions: 10 µM unless noted
SK-MEL-28 melanoma = conditions: 10 µM
SK-MEL-2 melanoma = conditions: 10 µM unless noted
SN12C renal = conditions: 10 µM unless noted
UO-31 renal = conditions: 10 µM unless noted
TK-10 renal = conditions: 10 µM unless noted
ACHN renal = conditions: 10 µM unless noted
CAKI-1 renal = conditions: 10 µM unless noted
A498 renal = conditions: 10 µM unless noted
CCRF-CEM leukemia = conditions: 10 µM unless noted
MOLT-4 leukemia = conditions: 10 µM unless noted
SR leukemia = conditions: 10 µM unless noted
EKVX NSCLC = conditions: 10 µM unless noted
SNB-19 CNS = conditions: 10 µM unless noted

Measured: growth

CCN1CCN(c2cc(C)c3cc(NC(=O)c4ccc(OC)c(OC)c4)ccc3n2)CC1
active: A498 renal -3.67% | CCRF-CEM leukemia 7.94% | SR leukemia 1.64%
inactive: HT29 colon 13% | SNB-75 CNS 66.9% | U251 CNS 45.6% | PC-3 prostate 49.2% | SK-MEL-5 melanoma 19.4% | UACC-62 melanoma 27.3% | LOX IMVI melanoma 33.4% | SK-MEL-28 melanoma 51.9% | SK-MEL-2 melanoma 50.7% | SN12C renal 44.7% | UO-31 renal 54% | TK-10 renal 57.6% | ACHN renal 58.4% | CAKI-1 renal 48.1% | MOLT-4 leukemia 16.2%

COc1ccc(-c2nc(N3CCN(C(=O)C4CCCCC4)CC3)c3c4c(sc3n2)CCCC4)cc1
active: HT29 colon -49.9% | SNB-75 CNS -66.3% | U251 CNS -78.6% | PC-3 prostate -28.7% | LOX IMVI melanoma 5.28% | SK-MEL-28 melanoma -24.2% | UO-31 renal -7.01% | TK-10 renal -40.1% | CAKI-1 renal -12.1% | CCRF-CEM leukemia 5.79% | MOLT-4 leukemia 1.83% | SR leukemia -33.2%
inactive: SK-MEL-5 melanoma 36.5% | UACC-62 melanoma 44.1% | SK-MEL-2 melanoma 24.7% | SN12C renal 77.2% | ACHN renal 33.5% | A498 renal 57.1%

O=C(N/N=C/c1ccccc1O)C(=O)Nc1ccc(F)cc1
inactive: HT29 colon 40.9% | SNB-75 CNS 85.5% | U251 CNS 33.5% | PC-3 prostate 54.7% | SK-MEL-5 melanoma 55.5% | UACC-62 melanoma 35.1% | LOX IMVI melanoma 27.2% | SK-MEL-28 melanoma 59.4% | SK-MEL-2 melanoma 71.6% | SN12C renal 44.5% | UO-31 renal 19.3% | TK-10 renal 53.8% | ACHN renal 30.4% | CAKI-1 renal 22.7% | A498 renal 92.4% | CCRF-CEM leukemia 23% | MOLT-4 leukemia 21.3% | SR leukemia 23.3%

CN1C(=O)N(C)C2Nn3c(s/c(=C4\C(=O)N(CCc5ccccc5)c5ccccc54)c3=O)=NC21 (stereo not given)
inactive: HT29 colon 38.4% | SNB-75 CNS 48.2% | U251 CNS 77.8% | PC-3 prostate 44.4% | SK-MEL-5 melanoma 27.4% | UACC-62 melanoma 44.7% | LOX IMVI melanoma 54.8% | SK-MEL-28 melanoma 76.4% | SK-MEL-2 melanoma 69.3% | EKVX NSCLC 58% | SN12C renal 74.3% | UO-31 renal 62.9% | TK-10 renal 70.5% | ACHN renal 59.3% | CAKI-1 renal 49.2% | A498 renal 70.3% | CCRF-CEM leukemia 53.1% | MOLT-4 leukemia 70.8% | SR leukemia 30.4%

O=Nc1c(O)ccc2ccccc12.O=Nc1c(O)ccc2ccccc12.O=Nc1c([O-])ccc2ccccc12.[Fe+3]
inactive: HT29 colon 109% | SNB-75 CNS 72.7% | SNB-19 CNS 109% | PC-3 prostate 88.9% | UACC-62 melanoma 95.6% | LOX IMVI melanoma 98.8% | SK-MEL-28 melanoma 104% | SK-MEL-2 melanoma 107% | SN12C renal 99.6% | UO-31 renal 60.2% | TK-10 renal 127% | ACHN renal 102% | CAKI-1 renal 106% | A498 renal 105% | CCRF-CEM leukemia 107% | MOLT-4 leukemia 110% | SR leukemia 105%

O=CCCCC(O)C=O (stereo not given)
inactive: HT29 colon 111% | SNB-75 CNS 97.7% | SNB-19 CNS 106% | PC-3 prostate 103% | UACC-62 melanoma 109% | LOX IMVI melanoma 97.9% | SK-MEL-28 melanoma 111% | SK-MEL-2 melanoma 105% | SN12C renal 97.6% | UO-31 renal 81.5% | TK-10 renal 104% | ACHN renal 103% | CAKI-1 renal 101% | A498 renal 98.7% | CCRF-CEM leukemia 102% | MOLT-4 leukemia 94% | SR leukemia 90.5%

COc1c2ccoc2c(/C=C/C=O)c2oc(-c3ccccc3)cc(=O)c12
inactive: HT29 colon 87.1% | SNB-75 CNS 95.2% | U251 CNS 16.3% | PC-3 prostate 37.9% | SK-MEL-5 melanoma 48.6% | UACC-62 melanoma 83% | SK-MEL-28 melanoma 102% | SK-MEL-2 melanoma 78.2% | SN12C renal 38.7% | UO-31 renal 60.1% | TK-10 renal 93.8% | ACHN renal 91.5% | CAKI-1 renal 93.1% | A498 renal 72.4% | MOLT-4 leukemia 10.4%
active: LOX IMVI melanoma -41% | CCRF-CEM leukemia 0.373% | SR leukemia 5.33%

O=C(O)CCC(=O)c1ccc(C2CCCCCC2)cc1
inactive: HT29 colon 91.6% | SNB-75 CNS 96.5% | U251 CNS 96% | PC-3 prostate 99.2% | SK-MEL-5 melanoma 105% | UACC-62 melanoma 106% | LOX IMVI melanoma 99% | SK-MEL-2 melanoma 105% | SN12C renal 99.5% | UO-31 renal 80.4% | TK-10 renal 99.1% | ACHN renal 97.1% | CAKI-1 renal 97.4% | A498 renal 89.2% | CCRF-CEM leukemia 101% | MOLT-4 leukemia 87.3% | SR leukemia 93.8%

O=C(/C=C/c1ccccn1)c1ccc(OCc2nnc(-c3ccc(Cl)cc3)o2)cc1
active: HT29 colon -62.5% | LOX IMVI melanoma -92.1% | UO-31 renal -90.1% | CAKI-1 renal -25.7% | SR leukemia -11.7%
inactive: SNB-75 CNS 50.8% | SNB-19 CNS 52.3% | PC-3 prostate 58.9% | UACC-62 melanoma 49.3% | SK-MEL-28 melanoma 53.8% | SK-MEL-2 melanoma 98.6% | SN12C renal 33.2% | TK-10 renal 16.6% | ACHN renal 27.3% | A498 renal 88.3% | MOLT-4 leukemia 17.2%

COc1ccc(CSc2nnc(SCC(=O)Nc3ccc(Cl)cc3)s2)cc1
inactive: HT29 colon 98.5% | SNB-75 CNS 93.2% | SNB-19 CNS 90.9% | PC-3 prostate 58.6% | UACC-62 melanoma 18.2% | LOX IMVI melanoma 46.8% | SK-MEL-28 melanoma 87.2% | SK-MEL-2 melanoma 124% | SN12C renal 68.5% | UO-31 renal 52.8% | TK-10 renal 96.3% | ACHN renal 59.9% | CAKI-1 renal 38% | A498 renal 85.6% | CCRF-CEM leukemia 53.3% | MOLT-4 leukemia 58% | SR leukemia 86.1%

CC(C)C[C@H](C(=O)N[C@H](C(N)=O)C(C)C)N1CC=CCN(OCc2ccccc2)S1(=O)=O
inactive: HT29 colon 102% [2.5 µM] | SNB-75 CNS 69.7% [2.5 µM] | U251 CNS 97.1% [2.5 µM] | PC-3 prostate 98.5% [2.5 µM] | SK-MEL-5 melanoma 106% [2.5 µM] | UACC-62 melanoma 98.8% [2.5 µM] | LOX IMVI melanoma 95.7% [2.5 µM] | SK-MEL-2 melanoma 98.9% [2.5 µM] | EKVX NSCLC 114% [2.5 µM] | SN12C renal 94.9% [2.5 µM] | UO-31 renal 83.6% [2.5 µM] | TK-10 renal 102% [2.5 µM] | ACHN renal 97.8% [2.5 µM] | CAKI-1 renal 99.4% [2.5 µM] | A498 renal 108% [2.5 µM] | CCRF-CEM leukemia 92.4% [2.5 µM] | MOLT-4 leukemia 82.5% [2.5 µM] | SR leukemia 93.4% [2.5 µM]

CCC1=C[C@]2(C3CC(=O)N(c4ccccc4)C3=O)CC(C(C)(C)C)C[C@@H]2[C@@H]2C(=O)N(c3ccccc3)C(=O)[C@H]12 (stereo not given in full)
inactive: HT29 colon 74.3% | SNB-75 CNS 66.3% | U251 CNS 79.1% | PC-3 prostate 56.7% | SK-MEL-5 melanoma 92.1% | UACC-62 melanoma 71.9% | LOX IMVI melanoma 93.1% | SK-MEL-28 melanoma 92.6% | EKVX NSCLC 74.3% | SN12C renal 89.2% | UO-31 renal 73.1% | TK-10 renal 99.7% | ACHN renal 90.5% | CAKI-1 renal 71.4% | A498 renal 88% | CCRF-CEM leukemia 86.2% | MOLT-4 leukemia 80.4% | SR leukemia 80.4%

Cc1ccc(Nc2nc(N)c3ccccc3n2)cc1Cl
inactive: HT29 colon 27.4% | SNB-75 CNS 95.2% | U251 CNS 61.8% | PC-3 prostate 60.4% | SK-MEL-5 melanoma 60.2% | UACC-62 melanoma 53.9% | LOX IMVI melanoma 40.4% | SK-MEL-2 melanoma 50.9% | UO-31 renal 57.2% | TK-10 renal 81.5% | ACHN renal 64.4% | CAKI-1 renal 39.7% | A498 renal 72.3% | CCRF-CEM leukemia 48.3% | MOLT-4 leukemia 48.9%
active: SR leukemia 1.13%

CCOc1cccc(/C=N\Nc2nc(=O)cc(C(=O)OC)s2)c1O
inactive: HT29 colon 76.1% | SNB-75 CNS 77.8% | U251 CNS 57.6% | PC-3 prostate 72.8% | SK-MEL-5 melanoma 79.8% | UACC-62 melanoma 63% | LOX IMVI melanoma 61.7% | SK-MEL-28 melanoma 87.2% | SK-MEL-2 melanoma 99.6% | SN12C renal 59.1% | UO-31 renal 49.7% | TK-10 renal 107% | ACHN renal 68.8% | CAKI-1 renal 65.9% | A498 renal 87.2% | CCRF-CEM leukemia 38.4% | MOLT-4 leukemia 53.6% | SR leukemia 50.7%

O=C(CSc1ncccc1C(=O)O)Nc1ccc(Oc2ccccc2)cc1
inactive: HT29 colon 115% | SNB-75 CNS 88.3% | SNB-19 CNS 106% | PC-3 prostate 99.8% | UACC-62 melanoma 116% | LOX IMVI melanoma 92.1% | SK-MEL-28 melanoma 105% | SK-MEL-2 melanoma 106% | UO-31 renal 78.1% | TK-10 renal 105% | ACHN renal 107% | CAKI-1 renal 95.8% | A498 renal 96.7% | CCRF-CEM leukemia 99.6% | MOLT-4 leukemia 84.6% | SR leukemia 78.2%

COc1ccc2c(c1)C=C1CSCC3=Cc4cc(OC)ccc4OC13O2
inactive: SNB-75 CNS 23.9% | U251 CNS 18.7% | PC-3 prostate 19.3% | SK-MEL-5 melanoma 14% | UACC-62 melanoma 14.2% | LOX IMVI melanoma 24.1% | SK-MEL-28 melanoma 60% | SK-MEL-2 melanoma 52.6% | EKVX NSCLC 40.3% | SN12C renal 28.2% | UO-31 renal 44.5% | TK-10 renal 60.7% | ACHN renal 32.5% | CAKI-1 renal 37.1% | CCRF-CEM leukemia 16.1% | MOLT-4 leukemia 14.3% | SR leukemia 27%
active: HT29 colon 6.74% | A498 renal 4.68%
